Experimental data from PMC5540273 (PLoS ONE, 2017).

Experiments:
PIK4CB = test system: T1, PIK4CB
T1 construct: gene PI4KB
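Note: kd values determined as follow-up on hits from a single-replicate KINOMEscan panel screen.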

Question: How did the Kd (RIPK2) turn out when `c1ccc(-c2cc(-c3c[nH]nc3-c3ccccn3)ccn2)cc1` [GW576604] was run?
Answer: Its Kd is 7.6 µM.

Question: What does the source list for `Cc1c(Cn2c(C)nn3c(=O)cc(N4CCOC(C)C4)nc23)cccc1C(F)(F)F` (stereo not drawn) [GSK2344444]?
Answer: Kd (PIK3CB): 0.00067 µM; Kd (PIK3CD): 0.08 µM

Question: How did the Kd (PIK4CB) turn out when `NS(=O)(=O)c1cccc(-c2ccc3ncc(N4CCOCC4)nc3c2)c1` [GSK1535721] was run?
Answer: Its Kd is 0.86 µM.

Question: For `NS(=O)(=O)c1cccc(-c2ccc3nccc(-c4cccc(S(N)(=O)=O)c4)c3c2)c1` [GW867253], which Kd (PIK3CG) is on record?
Answer: Its Kd is 0.081 µM.

Question: And the Kd (PIK4CB)?
Answer: Its Kd is 0.032 µM.

Question: Which Kd (PIK3CB) does the source give for `O=c1cc(N2CCOCC2)nc2n(Cc3cccc(F)c3)ccn12` [GSK2297430] here?
Answer: Its Kd is 0.055 µM.

Question: `N#Cc1c(N2CCOCC2)sc(-c2ccn[nH]2)c1-c1ccc(Cl)cc1` was tested. Which Kd (PIK3CA) did it give?
Answer: The Kd was 0.032 µM.

Question: And the Kd (PIK3CB)?
Answer: The Kd was 0.75 µM.

Question: How did the Kd (PRKCI) turn out when `Fc1ccc(-c2ncn(CCCN3CCOCC3)c2-c2ccccn2)cc1` [SB-211742] was run?
Answer: The Kd was > 10 µM.

Question: Which Kd (NLK) does the source give for `O=C(Nc1n[nH]c2cc(-c3cccc(F)c3)ccc12)C1CC1` [SB-735464] here?
Answer: Its Kd is 0.087 µM.

Question: What does the source list for `C[C@@H](Oc1cc(-n2cnc3ccc(NC(=O)NC(C)(C)C)cc32)sc1C(N)=O)c1ccccc1Cl` [GSK346294]?
Answer: Kd (PLK1): 0.0073 µM; Kd (PLK2): 0.077 µM; Kd (PLK3): 0.15 µM

Question: `Cc1cccc(Cn2ccn3c(=O)cc(N4CCOCC4)nc23)c1` [GSK2297542] was tested. Which Kd (PIK3CB) did it give?
Answer: The Kd was 0.023 µM.

Question: `Cc1nnc(-c2ccc3ncc(-c4ccc(S(C)=O)cc4)n3c2)o1` (stereo not drawn) was tested. Which Kd (PDGFRB) did it give?
Answer: The Kd was 0.49 µM.

Question: With `O=C(NCCNc1ccnc(Nc2ccc(F)cc2)n1)Nc1ccccc1F` [GSK1379880] as the molecule, how does the Kd (PLK1) read?
Answer: The Kd was > 10 µM.

Question: `Cc1nnc(-c2ccc3occ(-c4ccc(C(C)O)cc4)c3c2)o1` (stereo not drawn) was tested. Which Kd (PIM2) did it give?
Answer: The Kd was 0.94 µM.

Question: And the Kd (RAF1)?
Answer: Its Kd is > 10 µM.

Question: For `O=C1Cc2cc(Nc3nc(NCc4cccc(S(=O)(=O)C(F)(F)F)c4)ncc3C(F)(F)F)ccc2N1`, which Kd (PAK4) is on record?
Answer: The Kd was > 10 µM.

Question: And the Kd (PIM1)?
Answer: Its Kd is > 10 µM.

Question: Which Kd (PRKD1) does the source give for `Cc1cccc(-c2nc(Nc3ccc4ncsc4c3)c3ccccc3n2)n1` [GW867588] here?
Answer: Its Kd is 0.016 µM.

Question: And the Kd (PRKD2)?
Answer: The Kd was 0.022 µM.

Question: Which Kd (PIK3CB) does the source give for `O=c1cc(N2CCOCC2)nc2n(Cc3cccc4ccccc34)ccn12` [GSK2333389] here?
Answer: The Kd was 0.0029 µM.

Question: And the Kd (PIK3CD)?
Answer: Its Kd is 0.15 µM.

Question: What about the Kd (RET) of the same molecule?
Answer: The Kd was > 10 µM.

Question: `Cc1cn2c(=O)cc(N3CCOCC3)nc2n1Cc1cccc(Cl)c1Cl` [GSK2334006] was tested. Which Kd (PIK3CB) did it give?
Answer: Its Kd is 0.0024 µM.

Question: And the Kd (PIK3CD)?
Answer: Its Kd is 0.12 µM.

Question: `COc1ccc(S(=O)(=O)NC2CCN(c3cc(C)nc(Nc4cccc(C#N)c4)n3)CC2)cc1.O=C(O)C(F)(F)F` [GSK1653539] was tested. Which Kd (PIK3CB) did it give?
Answer: Its Kd is > 10 µM.

Question: `O=c1cc(N2CCOCC2)nc2n(Cc3cccc(Cl)c3Cl)c(C3CC3)nn12` [GSK2358994] was tested. Which Kd (PIK3CB) did it give?
Answer: Its Kd is 0.00094 µM.

Question: And the Kd (PIK3CD)?
Answer: Its Kd is 0.82 µM.

Question: Which Kd (PDGFRB) does the source give for `Cc1ccc(NC(=O)c2ccnc(N3CCN(C)CC3)c2)cc1-c1ccc(C(=O)NCC2CC2)cc1` [GW775604] here?
Answer: Its Kd is 0.3 µM.

Question: Which results are given for `COc1ccc(COc2cc(-n3cnc4ccccc43)sc2C(N)=O)cc1` [GSK1024304]?
Answer: Kd (PIK3CB): > 10 µM; Kd (PLK1): 0.037 µM; Kd (PLK2): 0.25 µM; Kd (PLK3): 0.38 µM; Kd (RIOK2): 0.076 µM

Question: How did the Kd (PIK3CB) turn out when `O=c1cc(N2CCOCC2)nc2n(Cc3cccc(C(F)(F)F)c3)ccn12` [GSK2297543] was run?
Answer: Its Kd is 0.14 µM.

Question: Which Kd (PIK3CB) does the source give for `[2H]C([2H])(c1cccc(C(F)(F)F)c1C)n1ccn2c(=O)nc(N3CCOCC3)cc12` [GSK2336394] here?
Answer: Its Kd is 0.051 µM.
